Measured values reported in PubChem BioAssay AID2669 (National Center for Advancing Translational Sciences (NCATS), 2010).
“And” between values parts separate entries of the source, which are not always exact repeats. Equal values may be shown once. Inconclusive results are not listed. The source made the active and inactive calls. Calls follow the shape of the dose curve; as a rule, active = well fitted inhibition curve with a large enough effect; inconclusive = small, poorly fitted or top-dose-only effect, or effect the other way; inactive = flat fitted curve, though single readings scatter.

test: qHTS Assay Multiplex Screening to Identify Dual Action Probes in a Cell Model of Huntington: Cytoprotection (Protease relase); settings: PC12 HttQ103 cells, Cytotox-Glo protease release, 40 h; series mostly up to 46.1 µM
How it was run: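 Cytotox-Glo luminescence of released protease served as the cytoprotection readout. Compounds were added alongside 100 nM final tebufenozide to PC12 cells carrying ecdysone-inducible GFP-tagged HTT exon 1 with 103 glutamines.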

SMILES | Potency
O=C(O)/C=C/C(O)c1ccc(Cl)cc1 (stereo not drawn) | inactive
CC(C(=O)O)c1ccc(CC2CCCC2=O)cc1 (stereo not drawn) | inactive
C[C@@H]1CNCCN1S(=O)(=O)c1cccc2cnccc12 | inactive
Cn1nnnc1Sc1ncnc2scc(Br)c12 | 7.94 µM (active)
COc1cccc(-c2csc3ncnc(Sc4nnnn4C)c23)c1 | 7.08 µM (active)
Cn1nnnc1Sc1ncnc2scc(-c3cccc(F)c3)c12 | 11.2 µM (active)
Cn1nnnc1Sc1ncnc2scc(-c3cccc([N+](=O)[O-])c3)c12 | 12.6 µM (active)
Cn1nnnc1Sc1ncnc2scc(-c3ccccc3)c12 | 2.82 µM (active) and 7.94 µM (active)
Cn1nnnc1Sc1ncnc2scc(-c3ccccc3Br)c12 | 14.1 µM (active)
O=C(Nc1nc(-c2ccc(-c3ccccc3)cc2)cs1)C1CCCO1 (stereo not drawn) | 11.2 µM (active)
O=C(Nc1cccnc1)Nc1ccccc1Cl | 3.16 µM (active)
COc1ccc(C2=Nc3cc(C)ccc3OC2)cc1 | 11.2 µM (active)
O=c1c2ccccc2nnn1CSc1ncnc2ccccc12 | inactive
N#CCSc1nc2ccc(N3CCCCC3)cc2c(=O)n1Cc1ccccc1 | 22.4 µM (active)
Cc1nnc(C)n1/N=C/c1cc(Br)cc(Br)c1O | inactive
CCN(Cc1ccncc1)C(=O)c1cc(Br)cc(Br)c1O | inactive
COc1ccc2cc3cc(C(=O)NCc4ccco4)oc3nc2c1 | 1 µM (active)
COc1ccc(C)cc1NC(=O)C(Sc1nnnn1C)c1ccccc1 (stereo not drawn) | inactive
Cn1nnnc1Sc1ncnc2scc(-c3cnc(N)nc3)c12 | 11.2 µM (active)
C=CCC(=O)OCCCCCCOc1ccc(C(=O)O)cc1 | 1.41 µM (active)
COc1ccc(-c2[nH]ncc2-c2ccc3c(c2)OCCO3)c(O)c1 | 15.8 µM (active)
Cc1ccc(-n2ncc(Br)c(Br)c2=O)cc1 | 12.6 µM (active)
CCOC(=O)N1CCN(C(=O)CSCC(=O)Nc2nc(-c3ccc(-c4ccccc4)cc3)cs2)CC1 | 3.16 µM (active)
